# Screening data from PubChem BioAssay.
# Sampled rows, rich in hits. Any-hit rate of the full collection: about 0.83%.
# CXXC DNA block – qHTS Fluorescence Polarization Assay for Inhibitors of MLL CXXC domain - DNA interaction. MLL-CXXC / FITC-HOXA9 DNA fluorescence polarization. actives 0.037% (n = 290,000). Potency, µM (top dose mostly 115 µM), for the others: top-dose activity change, negative = inhibition, most hits filed as inhibitors; active means well fitted inhibition curve with a large enough effect in the polarisation, with a control signal flat, not every such curve was filed as active; inconclusive means small, poorly fitted or top-dose-only effect, or effect the other way, or a change in a side signal; inactive means no such curve, though single readings can be large or run the other way; the % refers to the polarisation; further: potency means the concentration at half of the fitted maximal effect
#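 Steps: dispense CXXC domain solution (7 uM) → pin compounds or unlabeled HOX-A9 DNA control → 5 min ambient → add FLSN-HOX-A9 solution (50 nM) → spin → 30 min ambient → fluorescence polarization. Tris pH 7.5/NaCl/DTT/BSA buffer.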
# CtBP-E1A blk – qHTS Assay for Inhibitors of the CtBP/E1A Interaction; CtBP / adenovirus E1A interaction (AlphaScreen); AlphaScreen GST-E1A/His-CtBP binding, 1536-well; active compounds read low; activity change, % (test concentration not listed); actives 0.49% (n = 340,000); further: on the % scale 0 is the no-effect control and ±100 the full control effect
#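 In 5 uL wells, 23 nL compound meets equimolar GST-E1A and His-CtBP (5X stock 125 nM each) for 2 h, 37 °C. Beads (5X, 50 ug/mL) then 1 h, 37 °C, dark.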
# GLS inh – qHTS for Inhibitors of Glutaminase (GLS); AID 624170, 2012; Glutaminase kidney isoform, mitochondrial (Homo sapiens), O94925; actives 0.21% (n = 410,000); Potency, µM (highest dose often 45.5 µM), for the others: at the top dose activity change, negative = inhibition, most hits filed as inhibitors; GLS enzymatic activity, qHTS titration; active means well fitted inhibition curve with a large enough effect; inconclusive means small, poorly fitted or top-dose-only effect, or another doubt; inactive means no such curve, though single readings can be large or run the other way; further: potency means the concentration at half of the fitted maximal effect; on the % scale 0 is the no-effect control and ±100 the full control effect
# Target sequence (O94925 whole entry, looked up, canonical isoform): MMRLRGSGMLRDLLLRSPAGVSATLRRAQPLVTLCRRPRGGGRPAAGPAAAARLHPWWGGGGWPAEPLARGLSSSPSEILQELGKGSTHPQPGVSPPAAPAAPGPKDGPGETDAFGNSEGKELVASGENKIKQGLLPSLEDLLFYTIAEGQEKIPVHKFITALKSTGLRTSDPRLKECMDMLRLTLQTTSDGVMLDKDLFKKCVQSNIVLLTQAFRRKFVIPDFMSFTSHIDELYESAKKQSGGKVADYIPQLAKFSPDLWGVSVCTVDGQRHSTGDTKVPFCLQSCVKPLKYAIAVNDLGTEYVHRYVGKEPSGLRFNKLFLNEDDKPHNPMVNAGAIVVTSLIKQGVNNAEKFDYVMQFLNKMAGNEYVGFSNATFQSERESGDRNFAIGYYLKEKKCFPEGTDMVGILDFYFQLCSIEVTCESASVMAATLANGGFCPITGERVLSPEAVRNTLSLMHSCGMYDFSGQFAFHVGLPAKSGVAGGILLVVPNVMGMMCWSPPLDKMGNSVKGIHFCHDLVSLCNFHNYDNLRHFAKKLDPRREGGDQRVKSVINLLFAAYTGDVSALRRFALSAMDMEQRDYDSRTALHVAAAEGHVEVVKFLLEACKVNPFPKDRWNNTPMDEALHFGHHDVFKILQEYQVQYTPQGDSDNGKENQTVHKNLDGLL
#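 hKGA in 45 mM KH2PO4 pH 8.2, 0.02% Tween-20 with pin-transferred compounds; 1 mM L-glutamine (stock) plus glutamate oxidase/HRP/Amplex Red coupling added. Fluorescence read initially and after 30 min at RT.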
# Menin MLL FP FL – qHTS Assay for Inhibitors Targeting the Menin-MLL Interaction in MLL Related Leukemias: Competition With Fluorescein Labeled MLL-derived Peptide | 290,000 tested, under 10 active | AID 1766, 2009 | Fluorescence polarization, fluorescein-MLL peptide displacement from menin | FP activity change, % at 61.4 µM; active means well fitted curve in the direction sought with a large enough effect in the polarisation, not every such curve was filed as active; inconclusive means small, poorly fitted or top-dose-only effect, or effect the other way, or a change in a side signal; inactive means no such curve, though single readings can be large or run the other way; the % refers to the polarisation; further: % of control where 0% means no effect
# Menin MLL FP TR – qHTS Assay for Inhibitors Targeting the Menin-MLL Interaction in MLL Related Leukemias: Competition With Texas Red Labeled MLL-derived Mutant Peptide; O00255; Menin + Texas Red MLL mutant peptide, fluorescence polarization; Potency, µM (top dose mostly 61.6 µM), for inactives: at the highest dose FP activity change, negative = inhibition, hits mostly inhibitors; actives 0.23% (n = 270,000); AID 1768, 2009; active means well fitted inhibition curve with a large enough effect in the polarisation, with a control signal flat, not every such curve was filed as active; inconclusive means small, poorly fitted or top-dose-only effect, or effect the other way, or a change in a side signal; inactive means no such curve, though single readings can be large or run the other way; the % refers to the polarisation; further: potency means the concentration at half of the fitted maximal effect; % of control where 0% means no effect
# Six1-Eya2 blk – qHTS Assay for Inhibitors of the Six1/Eya2 Interaction | Homeobox protein SIX1 (Homo sapiens) + Protein phosphatase EYA2 (Homo sapiens), … | actives 0.56% (n = 360,000) | activity change, % (test concentration not listed) | AID 651725, 2012 | AlphaScreen GST-Six1/His-Eya2 binding, biochemical; active compounds read low; further: on the % scale 0 is the no-effect control and ±100 the full control effect
#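 GST-Six1 + His-Eya2 (5X stock: 250/500 nM); Tris pH 8.0, 300 mM NaCl, 0.05% BSA, 0.02% Tween 20; GSH donor/Ni acceptor beads; 1 h 37 °C dark; AlphaScreen readout.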
# * marks the source's active call; other numbers are inactive results; ? = inconclusive; / = not tested or not shown; ! = a repeat was not active; [ ] = dose if it differs, or a comment. Unless noted, no stated cut-off is given here; in the data, active means activity change below about -65%; inconclusive means mostly about -30% to -63%; inactive means weaker than that.
SMILES,CXXC DNA block,CtBP-E1A blk,GLS inh,Menin MLL FP FL,Menin MLL FP TR,Six1-Eya2 blk
Cc1cccc(C(=O)N(Cc2ccco2)Cc2ccccc2F)c1,/,/,-12%,/,/,/
COc1cccc(C(=O)Nc2ccc3nc(SCc4ccc(C)cc4)sc3c2)c1,/,/,-5%,/,/,/
Cn1c(NN)nc2sc3c(c2c1=O)CC(C)(C)OC3,-15%,-77*,32%,4,12%,?
COc1cc(/C=N/NC(=O)C(=O)N2CCCCCC2)ccc1O,2%,-2,8.9µM*,/,/,-13
Nc1ccc(O)cc1,/,/,13µM*,/,/,/
COc1cc([N+](=O)[O-])cc(/C=N/NC(=O)C(O)(c2ccccc2)c2ccccc2)c1O,4%,-82*,3%,1,?,?
NNC(=O)c1cc2c(ccc3ccccc32)o1,2%,0,22µM*,8,11%,-3
CCN1/C(=C/C(C)=C/c2sc3ccccc3[n+]2CC)Sc2ccccc21,?,?,?,?,?,-80*!
O=C(N/N=C/c1cc([N+](=O)[O-])ccc1O)C1CCCCC1,0%,-73*,-3%,4,13%,-74*
COc1cc(NC(=O)CN2C(=O)COc3ccc(S(=O)(=O)N4CCCC4)cc32)cc(OC)c1,9%,-77*,-9%,1,10%,?
C1CCN2C[C@@H]3C[C@@H](CN4CCCC[C@H]34)[C@H]2C1,-9%[51.4 µM],/,-7%[20 µM],5[24.8 µM],-7%[24.8 µM],/
Cc1ccc(C(=O)n2nc(C)c(S(=O)(=O)N3CCCCCC3)c2C)cc1C,/,/,7%,/,/,/
CCS(=O)(=O)NCC(c1cccnc1)N1CCN(c2ccc(OC)cc2)CC1 (centres undefined),4%,-75*,63%,1,-1%,1
CCN1CCN(c2cc(-c3ccc(F)cc3)c3c(n2)CCCCCC3)CC1,/,/,11%,/,/,/
COc1ccc(/C=N/Nc2nc(-c3cccnc3)nc3ccccc23)cc1OC,39%,0,22%,2,/,8
COC1C(OC(=O)/C=C/C=C/C=C/C=C/C(=O)O)CCC2(CO2)C1C1(C)OC1CC=C(C)C (centres undefined),-6%,/,-4%,8,15%,/
N=C1/C(=C/c2ccc(-c3cccc(C(=O)O)c3)o2)C(=O)N=C2SC=C(c3ccccc3)N12,-19%,-21,22µM*,23,?,?
Cc1csc(NC(=O)CSc2nnc(NC(=O)COc3ccccc3)s2)n1,8%,6,-3%,3,40µM*,-2
Cc1cccc(/C=N/N(CCO)C2=NS(=O)(=O)c3ccccc32)c1,-2%,-81*,7%,-5,-7%,?
COc1ccccc1/C=N/NC(=O)CNC(=O)c1ccccc1,-5%,-7,-12%,6,/,1
O=C(NN=Cc1ccc(O)cc1)c1ccccc1NS(=O)(=O)c1cccs1,/,-18,34%,/,/,-3
CCOC(=O)c1ccc(NC(=O)c2cnn(-c3ccc(C)cc3C)c2C2CCN(C(=O)OC(C)(C)C)CC2)cc1,/,/,5%,/,/,/
CCCC[C@@H]1C[C@H]1C(NC(=O)Cc1ccccc1)c1ccc(-c2ccccc2)cc1 (some centres undefined),/,/,/,-2,-25%,/
COc1cc(OC)c(NC(=O)C2CCCN(c3ncnc4c3nc3n4CCCCC3)C2)cc1Cl (centres undefined),/,/,-2%,/,/,/
CC(Oc1ccc(F)cc1)C(=O)Nc1nc(-c2ccccn2)cs1 (centres undefined),/,-79*,0%,/,/,-28
SMILES,CXXC DNA block,CtBP-E1A blk,GLS inh,Menin MLL FP FL,Menin MLL FP TR,Six1-Eya2 blk
CN1CCN(C2=C(NS(=O)(=O)c3cccs3)C(=O)c3ccccc3C2=O)CC1,-7%,-23,-11%,3,/,-13
O=C(CO)NCCCOc1cccc(CN2CCCCC2)c1,/,/,-2%,/,/,/
COc1ccc(NC(=O)CC2C(=O)N(c3cccc(OC)c3)C(=O)N2Cc2ccc3c(c2)OCO3)cc1 (centres undefined),/,/,0%,/,/,/
COc1cc2c(cc1OC)-c1cc(Nc3ccccc3)nc(=O)n1CC2,4%,1,-10%,12,/,-76*
COCCn1c(SCc2nc3sc(C(=O)OC)c(C)c3c(=O)[nH]2)nc2ccccc21,13%,1,17%,6,12%,3
CCC[C@]1(CCc2ccccc2)CC(O)=C([C@H](CC)c2cccc(NS(=O)(=O)c3ccc(C(F)(F)F)cn3)c2)C(=O)O1,/,/,5%,/,/,/
COc1cc(/C=C2/SC(=Nc3ccc(O)cc3)NC2=O)cc(OC)c1O,?,0,?,?,0%,-71*
Cc1cc(F)c(F)c(C(=O)N2CCOCC2)c1Cl,7%,3,-9%,4,-8%,-92*
CCCN1Cc2cccc(C(=O)Nc3cc(Cl)ccc3C)c2C1=O,/,/,2%,/,/,/
COc1cccc(C(=O)NC2CC3CCCC(C2)N3CC(=O)Nc2ccccc2)c1 (centres undefined),-3%,1,6.3µM*,-1,?,-3
OC(c1ccccn1)(c1ccccn1)c1ccccn1,7%,-2,1%,/,/,-85*
CC1(C(=O)O)Sc2[nH]c(=O)sc2C2c3ccccc3OC(=O)C21 (centres undefined),11%,-2,5%,?,0%,-1
CN(C)C(=O)CNC(=O)Cc1ccccc1,/,/,-7%,/,/,/
CC(=O)Nc1cccc(NC(=O)CSc2nn3c(=O)c(C)nnc3s2)c1,8%,-88*,4%,7,/,-73*
O=C(Cn1cncn1)N/N=C/c1ccccc1O,-1%,-94*,-15%,5,/,-85*
O=C(O)C1Sc2[nH]c(=O)sc2C2c3cc(Br)ccc3OC(=O)C12 (centres undefined),35%,-4,10µM*,?,/,-9
COc1ccc(/C(C)=N/Nc2ccc(F)cc2F)c(O)c1,3%,-73*,-6%,-1,6%,1
COc1cc2ccccc2cc1C(=O)N1CCN(c2nc3c(F)cc(F)cc3s2)CC1,/,/,-8%,/,/,/
CCN(CC)c1ccc(N=C2C=CC(=O)C=C2NC(C)=O)cc1,/,-16,11µM*,/,/,-18
O=S(=O)(NCCc1csc2nc(-c3ccccc3)nn12)c1cc(F)ccc1F,/,/,9%,/,/,/
Cc1ccc(NCc2ccc(O)c3ncccc23)cc1,11%,-78*,30%,-2,?,-72*
COc1cc([N+](=O)[O-])cc(/C=N/NC(=O)c2cccnc2)c1O,-28%,-92*,-11%,4,/,-90*
COc1cc2c(cc1OC)-c1cc(Nc3ccccc3Br)nc(=O)n1CC2,11%,?,-8%,13,?,?
COc1cc(NS(=O)(=O)c2ccc([N+](=O)[O-])cc2)c2ncccc2c1,/,/,/,-2,?,/
